Laboratory results as given in PubChem BioAssay (NCI).
About 83,000 compounds went through this panel and 20% of them were active in at least one assay; those are over-represented in the sample as a whole.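 Compound tested at a single concentration for 48 hours in 96-well plates; a percent growth value below 10 was scored as active.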 A number with no mark means an inactive call. Active and inactive are the calls of the source.

What follows are compounds tested on EKVX NSCLC (assay: NCI-60 one-dose screen, 48 h (100 = growth as untreated, 0 = no growth, -100 = all killed)). Settings: 10 µM unless noted.
Experimental: Growth inhibition of the EKVX human Non-Small Cell Lung tumor cell line is measured as a screen for anti-cancer activity. Cells are grown in 96 well plates and exposed to the test compound for 48 hours. Compounds are tested at a single concentration, which is 10^-5 M for most compounds. The reported endpoint is percent growth (GI% or GIPRCNT), where numbers from 0 - 100% represent growth inhibition, and numbers from -100% - 0 represent cell death. For example, a value of 40 represents 60% growth inhibition. A value of 0 means no net growth occurred over the course of the experiment. A value of -40 indicates 40% of cells at the beginning of the experiment died by the end of the experiment. A value of -100 means all cells are dead at the end of the experiment.
NCI-60 Human Tumor Cell Lines Screen was performed using the standard one-dose NCI protocol, which is described in more detail at https://dtp.cancer.gov/discovery_development/nci-60/default.htm.
Compounds with GIPRCNT values below 10 were considered active. Activity score was based on GIPRCNT using the following formula: […]
Score is 0 for GIPRCNT values of 100 or above, 50 for GIPRCNT values of 0, and 100 for GIPRCNT values of -100.

| SMILES | growth |
| --- | --- |
| Cc1cccc(C)c1NCc1nnc(-c2ccc(O)cc2)o1 | 90.6% |
| O=C(O)COc1ccc2c(=O)c3sc4c(=O)c5ccccc5c(=O)c4c3c(=O)c2c1 | 78.9% |
| C=C(C)[C@@H]1CC[C@]2(C(=O)OCCCC[P+](c3ccccc3)(c3ccccc3)c3ccccc3)CC[C@]3(C)[C@H](CC[C@@H]4[C@@]5(C)CC[C@H](OC(=O)C(Cl)Cl)C(C)(C)[C@@H]5CC[C@]43C)[C@@H]12 | -13.3% (active) |
| COCCOC(=O)COc1ccc(OC)cc1 | 96.6% |
| COc1c(O)cc2oc3cc(O[C@@H]4OC(C)[C@@H](O)[C@H](O)C4O)c(CC=C(C)C)c(O)c3c(=O)c2c1CC=C(C)C (stereo not given in full) | 82% |
| Cc1ccc(C2=N[C@H]3CCC[C@@H]3N(c3ccccc3)C(C(Cl)Cl)=N2)cc1 | 98.4% |
| O=C1c2ccccc2C(=O)c2c1oc1c2c(=O)[nH]c2ccc(Cl)cc21 | 15.2% |
| CN(C)C1=NCCN1 | 103% |
| COc1ccc(N(C)c2nc(Cl)nc3ccn(C)c23)cc1 | 43.1% |
| CC(=O)[C@@H]1CC[C@]2(C(=O)O)CC[C@]3(C)[C@H](CC[C@@H]4[C@@]5(C)Cc6c([nH]c7ccccc67)C(C)(C)[C@@H]5CC[C@]43C)[C@@H]12 | 42.3% |
| Nc1ccccc1NC(=O)c1ccc(CSc2nc(N3CCOCC3)c3cccn3n2)cc1 | 25.8% |
| O=C1Nc2ccc(Cl)cc2/C1=N/c1nc(-c2ccc(Cl)cc2)cs1 | 25.6% |
| CCC1=C[C@H]2CN(CCc3c([nH]c4ccccc34)[C@@](C(=O)OC)(c3cc4c(cc3OC)N(C)[C@H]3[C@@](O)(C(=O)OC)[C@H](OC(C)=O)[C@]5(CC)[C@@H]6C[C@@H]6CN6CC[C@]43[C@@H]65)C2)C1 | 35.5% |
| O=c1[nH]c(-c2cccc(F)c2)cc2cc(F)ccc12 | 39.3% |
| c1ccc2c3c([nH]c2c1)C(c1ccc(C2NCCc4c2[nH]c2ccccc42)cc1)NCC3 (stereo not given) | 20.6% |
| CCN1CCC[C@H]1c1cc(O)c2c(c1OC)C[C@H]1C[C@H]3[C@H](N)C(=O)C(C(N)=O)=C(O)[C@@]3(O)C(=O)C1=C2O | -8.34% (active) |
| O=C(O)c1ccc(-n2cc(/C=N/Nc3ccc(Cl)cc3Cl)c(-c3ccccc3)n2)cc1 | 77% |
| Cc1nc2sc(C(=O)Nc3cccc(Cl)c3C)c(N)c2cc1C(C)O (stereo not given) | 54.5% |
| COC(=O)c1ccc2c(c1)NC(=O)[C@@H]1CCCN21 | 94.1% |
| CCOC(=O)c1c(C)nc2c(c1N)/C(=C/c1cccs1)C(=O)N2Cc1ccccc1 | 82% |

| SMILES | growth |
| --- | --- |
| CCCCc1n(Cc2ccc3ccccc3n2)cc[n+]1Cc1ccc2ccccc2c1 | 41.7% |
| Cc1cc(C)c(NC(=O)c2sc3nc4c(cc3c2N)CCCCCC4)c(C)c1 | 67.8% |
| CCCn1c2cc(OCc3cn(-c4ccc(Cl)cc4)nn3)ccc2c2ccnc(C)c21 | 80.1% |
| O=c1[nH]nc(-c2ccc(Br)cc2)c2sc(NC(=S)Nc3ccc(Cl)cc3)nc12 | 89.8% |
| CNc1cccc2c1C(=O)c1cccc(N)c1C2=O | 37.9% |
| COc1ccc(-c2cn(-c3ccc(Cl)cc3)c(=S)[nH]2)cc1OC | 74.7% |
| Cc1ccc(SC2c3ccc(C)cc3Oc3nc(N)c(C#N)c(N)c32)cc1 (stereo not given) | 59.8% |
| C=C1C(=O)O[C@H]2[C@H]1CC/C(COC(=O)CCCCCCC(=O)OC/C1=C/CC[C@@]3(C)O[C@H]3[C@H]3OC(=O)C(=C)[C@@H]3CC1)=C\CC[C@@]1(C)O[C@@H]21 | 24.6% |
| CCOC(=O)C(=Cc1c(-c2ccccc2)[nH]c2ccccc12)C(=O)OCC | 71.1% |
| CCOCc1nc2ccccc2c(=O)[nH]1 | 95.8% |
| CSc1nc(-c2cccs2)c2c(N)[nH]nc2n1 | 73.1% |
| COc1ccc(/C=C(/C(=O)N2CCCC2)c2cc(OC)c(OC)c(OC)c2)cc1 | 73.1% |
| N#Cc1c(-c2ccc(Cl)cc2)cc(-c2cc3ccccc3o2)nc1SCC(=O)c1ccc(Cl)cc1 | 116% |
| COc1cccc2c1-c1ccccc1C2=O | 40.7% |
| CCN(CC)c1ccc2c(c1)Oc1nc(N)c(C#N)c(N)c1C2Sc1ccc(OC)cc1 (stereo not given) | 4.46% (active) |
| C[C@@H]1C(=O)[C@@H]2C[C@@H](O)[C@@H](O)C[C@]2(C)[C@H]2CC[C@@]3(C)C(=C12)CC[C@@H]3[C@@](C)(O)[C@H](O)CCC(C)(C)O | 113% |
| CCCCc1nc(Cl)c(C2CC(c3ccc(Cl)cc3)=NN2c2cc(Cl)cc(Cl)c2)[nH]1 (stereo not given) | 57.8% |
| [2H]c1cc2c(c([2H])c1F)/C(=C/c1[nH]c(C)c(C(=O)NCCN(CC)CC)c1C)C(=O)N2 | 44.7% |
| Cc1cnc(SCc2ccc(Cl)cc2)[nH]c1=S | 103% |
| CNS(=O)(=O)c1cccc(-c2ccc3c4c(n(C)c(=O)c3c2)-c2ccccc2C4=O)c1 | 51.7% |
